Assay results published in PubChem BioAssay AID720706 (Broad Institute, 2013).
In all, about 350,000 compounds went through this assay and about 5,500 (1.6%) were called active.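 How the source made its calls: active means significant combined selectivity score with lowered wild-type GFP, culture density cut under 30%, mutant RFP and density less affected; inactive means any of these conditions unmet.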 Only a selection was taken, and actives are over-represented in it overall.

experiment: GFP drop in mixed WT/humanized-ribosome E. coli culture – GFP/RFP fluorescence, OD600, single point, bacterial rRNA inhibitor project, primary screen (AID 720706); conditions: E. coli WT GFP vs humanized-ribosome RFP mutants, 24 h; GFP signal change (wild-type ribosome): stronger effect = lower value, DMSO median 0, no signal -100; OD600 change: measured here: OD600 growth, DMSO median 0, no signal -100; RFP signal change: measured here: RFP humanized mutant strains, DMSO median 0, no signal -100, concentration not given here

With C[C@@H]1CN([C@H](C)CO)C(=O)c2cccc(NC(=O)Nc3ccc4c(c3)OCO4)c2O[C@H]1CN(C)S(=O)(=O)c1ccccc1 as the compound, how does the GFP signal change (wild-type ribosome) read?
Its GFP signal change (wild-type ribosome) is -2.91% (inactive).

And the OD600 change?
The OD600 change was -5.67%.

And the RFP signal change?
The RFP signal change was -1.37%.

With O=C(Nc1ccccc1F)N[C@H]1CC[C@@H](CCNS(=O)(=O)c2ccc(F)cc2)O[C@@H]1CO as the compound, how does the GFP signal change (wild-type ribosome) read?
The GFP signal change (wild-type ribosome) was 0.53% (inactive).

And the OD600 change?
Its OD600 change is -4.9%.

What about the RFP signal change of the same compound?
Its RFP signal change is 0.665%.

Which GFP signal change (wild-type ribosome) does the source give for C[C@@H]1CN([C@H](C)CO)C(=O)c2c(c3ccccc3n2C)-c2ccccc2CO[C@@H]1CN(C)Cc1ccccc1C(F)(F)F here?
The GFP signal change (wild-type ribosome) was 3.48% (inactive).

What about the OD600 change of the same compound?
Its OD600 change is -2.02%.

And the RFP signal change?
The RFP signal change was -4.51%.

For Cc1cc2cc(CN(Cc3cccs3)Cc3nnnn3CC3CCCO3)c(=O)[nH]c2cc1C (stereo unspecified), which GFP signal change (wild-type ribosome) is on record?
Its GFP signal change (wild-type ribosome) is -7.06% (inactive).

And the OD600 change?
Its OD600 change is -4.84%.

What about the RFP signal change of the same compound?
The RFP signal change was -2.86%.

With COc1ccc(-c2ccc3c(c2)[C@H]2[C@H](CCN2C(=O)C2CCOCC2)[C@H](CO)N3C)cc1 as the compound, how does the GFP signal change (wild-type ribosome) read?
Its GFP signal change (wild-type ribosome) is -4.42% (inactive).

And the OD600 change?
The OD600 change was -4.78%.

And the RFP signal change?
Its RFP signal change is -1.56%.

For CCCS(=O)(=O)N1CCC(CCOc2ccccc2)(C(=O)OCC)CC1, which GFP signal change (wild-type ribosome) is on record?
Its GFP signal change (wild-type ribosome) is -17.9% (inactive).

And the OD600 change?
The OD600 change was -32.1%.

What about the RFP signal change of the same compound?
Its RFP signal change is -4.54%.

What does the source list for O=C(/C=C/c1ccc(OCc2c(F)cccc2Cl)cc1)N1CCOCC1?
GFP signal change (wild-type ribosome): -49% (inactive); OD600 change: -72.9%; RFP signal change: -13.9%

With CCN(CC)C(=O)C(=O)c1cn(CC(=O)NCc2ccc3c(c2)OCO3)c2ccccc12 as the compound, how does the GFP signal change (wild-type ribosome) read?
The GFP signal change (wild-type ribosome) was 10.3% (inactive).

And the OD600 change?
The OD600 change was -1.1%.

What about the RFP signal change of the same compound?
The RFP signal change was 3.71%.

What does the source list for C[C@@H]1CN([C@H](C)CO)S(=O)(=O)c2ccc(-c3ccccc3)cc2O[C@@H]1CN(C)C(=O)CC1CC1?
GFP signal change (wild-type ribosome): -1.82% (inactive); OD600 change: -12.8%; RFP signal change: 1.01%

For COc1ccc2c3c([nH]c2c1)[C@H](CO)N(C(=O)C1CCC1)CC31CCN(Cc2cccc(F)c2)CC1, which GFP signal change (wild-type ribosome) is on record?
The GFP signal change (wild-type ribosome) was -1.74% (inactive).

And the OD600 change?
Its OD600 change is -5.93%.

What about the RFP signal change of the same compound?
The RFP signal change was 3.15%.

Which results are given for CC(C)NC(=O)Nc1ccc2c(c1)C(=O)N([C@@H](C)CO)C[C@H](C)[C@H](CN(C)C(=O)Nc1ccc(F)cc1)OCCCC[C@@H](C)O2?
GFP signal change (wild-type ribosome): 9.43% (inactive); OD600 change: 11.5%; RFP signal change: -1.2%

With COc1ccc(NC(=O)N(C)C[C@@H]2Oc3ncc(-c4ccc(C#N)cc4)cc3C(=O)N([C@@H](C)CO)C[C@H]2C)cc1 as the compound, how does the GFP signal change (wild-type ribosome) read?
Its GFP signal change (wild-type ribosome) is -1.74% (inactive).

What about the OD600 change of the same compound?
Its OD600 change is -0.24%.

And the RFP signal change?
Its RFP signal change is -0.855%.

For O=C(NCC[C@H]1CC[C@@H](NC(=O)c2ccncc2)[C@@H](CO)O1)Nc1ccc(Cl)cc1, which GFP signal change (wild-type ribosome) is on record?
Its GFP signal change (wild-type ribosome) is -17.2% (inactive).

And the OD600 change?
Its OD600 change is -25.9%.

What about the RFP signal change of the same compound?
Its RFP signal change is -0.789%.

Which results are given for O=S(=O)([N-]c1nc2ccccc2nc1-[n+]1ccc(Cc2ccccc2)cc1)c1ccc(Br)s1?
GFP signal change (wild-type ribosome): -29.2% (active); OD600 change: -18.6%; RFP signal change: -0.481%

For CO[C@@H]1CN(C)C(=O)c2ccc(NS(=O)(=O)c3ccc(Cl)cc3)cc2OC[C@@H](C)N(C)C[C@@H]1C, which GFP signal change (wild-type ribosome) is on record?
Its GFP signal change (wild-type ribosome) is -0.718% (inactive).

What about the OD600 change of the same compound?
Its OD600 change is 1.84%.

What about the RFP signal change of the same compound?
The RFP signal change was -0.00025%.

Which results are given for CC=Cc1ccc2n(c1=O)C[C@@H]1[C@@H](CO)[C@H](C(=O)NCCc3ccccc3)N(C(C)=O)[C@H]21 (mixture of isomers)?
GFP signal change (wild-type ribosome): 0.861% (inactive); OD600 change: 2.27%; RFP signal change: -0.668%

With CCN(c1cccc(C)c1)S(=O)(=O)c1ccc(-c2coc(C)n2)cc1 as the compound, how does the GFP signal change (wild-type ribosome) read?
The GFP signal change (wild-type ribosome) was -9.48% (inactive).

And the OD600 change?
The OD600 change was -35%.

And the RFP signal change?
The RFP signal change was -6.13%.

What does the source list for Cc1ccc(N2C(=O)S/C(=C/c3cn(C)c4ccccc34)C2=O)cc1?
GFP signal change (wild-type ribosome): 5.23% (inactive); OD600 change: 9.33%; RFP signal change: 6.02%

Which GFP signal change (wild-type ribosome) does the source give for CN(C)CC#Cc1ccc([C@@H]2[C@H](CO)N3CCCCN(C(=O)NC4CCCC4)C[C@@H]23)cc1 here?
The GFP signal change (wild-type ribosome) was 5.92% (inactive).

And the OD600 change?
Its OD600 change is 4.22%.

What about the RFP signal change of the same compound?
Its RFP signal change is 0.0255%.

Which GFP signal change (wild-type ribosome) does the source give for Fc1cccc(Cl)c1CSc1ccc(-c2ccco2)nn1 here?
Its GFP signal change (wild-type ribosome) is -21.1% (active).

What about the OD600 change of the same compound?
The OD600 change was -7.59%.

What about the RFP signal change of the same compound?
Its RFP signal change is 0.773%.

For Cc1c(CCC(=O)O)c(=O)oc2cc3occ(-c4ccccc4)c3cc12, which GFP signal change (wild-type ribosome) is on record?
The GFP signal change (wild-type ribosome) was -41.8% (active).

What about the OD600 change of the same compound?
The OD600 change was -27.4%.

And the RFP signal change?
The RFP signal change was -8.24%.

With C[C@@H]1CN([C@@H](C)CO)S(=O)(=O)c2ccc(Br)cc2O[C@H]1CN(C)S(=O)(=O)c1ccccc1 as the compound, how does the GFP signal change (wild-type ribosome) read?
The GFP signal change (wild-type ribosome) was -30.9% (inactive).

And the OD600 change?
The OD600 change was -59.2%.

What about the RFP signal change of the same compound?
The RFP signal change was 14%.

Which results are given for CS(=O)(=O)N1CCCCN2[C@H](CO)[C@H](c3ccc(-c4cccc(C#N)c4)cc3)[C@H]2C1?
GFP signal change (wild-type ribosome): -2.77% (inactive); OD600 change: 2.86%; RFP signal change: 1.13%

For O=C(NC(=S)Nc1ncccn1)c1ccccc1Br, which GFP signal change (wild-type ribosome) is on record?
The GFP signal change (wild-type ribosome) was -2.07% (inactive).

What about the OD600 change of the same compound?
The OD600 change was 4.96%.

What about the RFP signal change of the same compound?
Its RFP signal change is -3.8%.

What does the source list for Cc1cccc(Nc2nc(-c3ccccc3)cs2)n1?
GFP signal change (wild-type ribosome): -36.3% (active); OD600 change: -28.1%; RFP signal change: -6.26%

What does the source list for CC(=O)N1N=C(c2ccncc2)OC1(Cc1ccccc1)Cc1ccccc1?
GFP signal change (wild-type ribosome): -37.5% (active); OD600 change: -22%; RFP signal change: -2.93%

With Cn1c(CNC(=O)c2ccco2)nnc1SCC(=O)N1CCN(c2ccccc2)CC1 as the compound, how does the GFP signal change (wild-type ribosome) read?
Its GFP signal change (wild-type ribosome) is 4.73% (inactive).

What about the OD600 change of the same compound?
The OD600 change was 14.2%.

And the RFP signal change?
The RFP signal change was -0.921%.

With CC(C)(C)C(c1nc2ccccc2[nH]1)n1c(Cc2csc3ccccc23)nc2ccccc21 (stereo unspecified) as the compound, how does the GFP signal change (wild-type ribosome) read?
The GFP signal change (wild-type ribosome) was -9.17% (inactive).

What about the OD600 change of the same compound?
Its OD600 change is -4.49%.

And the RFP signal change?
Its RFP signal change is 9.77%.

Which results are given for C[C@H](CO)N1C[C@H](C)[C@H](CN(C)Cc2ccc3c(c2)OCO3)Oc2c(NS(=O)(=O)c3ccccc3)cccc2C1=O?
GFP signal change (wild-type ribosome): -1.49% (inactive); OD600 change: 3.3%; RFP signal change: -2.6%

Which GFP signal change (wild-type ribosome) does the source give for CCC(=O)N1[C@@H](CO)[C@H](c2ccc(-c3cccc(F)c3)cc2)[C@@H]1CNC(C)=O here?
Its GFP signal change (wild-type ribosome) is -3.61% (inactive).

What about the OD600 change of the same compound?
The OD600 change was 3.25%.

What about the RFP signal change of the same compound?
The RFP signal change was 2.12%.

For CCOc1ccc2nc(N(CCN(C)C)C(=O)c3ccc4ccccc4c3)sc2c1, which GFP signal change (wild-type ribosome) is on record?
The GFP signal change (wild-type ribosome) was -29.3% (active).

What about the OD600 change of the same compound?
The OD600 change was -1.85%.

What about the RFP signal change of the same compound?
Its RFP signal change is 4.17%.

Which GFP signal change (wild-type ribosome) does the source give for CN(C(=O)CN(CCO)CC(=O)N(C)C(C)(C)Cc1ccccc1)C(C)(C)Cc1ccccc1 here?
Its GFP signal change (wild-type ribosome) is -31.9% (inactive).

And the OD600 change?
The OD600 change was -35.7%.

What about the RFP signal change of the same compound?
Its RFP signal change is -7.29%.
